Molecules are shown by their SMILES. Where “and” joins values, the source holds several entries; their conditions need not be identical. Equal entries are not always repeated. Calls of active or inactive are those of the source. Rule for the calls: active = hit-call score of the fitted dose curve at least 0.9, where 1 is the maximum; inactive = score below 0.9.

The assay can be described thus: ATG_Oct_MLP_CIS: Attagene CIS-FACTORIAL HepG2 Assay for human Octamer-Binding Transcription Factor (Oct) (AID 2282993). Conditions: HepG2 Attagene cis-factorial Oct reporter, mRNA; actives raise or lower the signal. Put shortly: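 HepG2 cells transiently transfected with cis-element-driven reporter transcription units (endogenous TF activity); 24 h compound exposure. Reporter mRNA quantified by RT-PCR, 6-FAM labelling, HpaI digestion and capillary electrophoresis; bidirectional fit versus DMSO baseline.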
For the compound `Brc1cc(Br)c(Oc2c(Br)cc(Br)c(Br)c2Br)cc1Br`, the compound was called inactive. Same read-out and setting: next, `FC(F)(F)C(F)(F)C(F)(F)C(F)(F)I`: “inactive”; `Cc1ccc(C(=O)c2ccccc2)cc1`: “inactive”. The same measure, in the same setting: next, `FC(OC(F)(F)C(F)(F)C(F)(F)F)C(F)(F)F` (configuration not stated): “inactive”; `C=CC(=O)OCCC(F)(F)C(F)(F)C(F)(F)C(F)(F)C(F)(F)C(F)(F)C(F)(F)C(F)(F)F`: “inactive”; `OCC(F)(F)C(F)(F)C(F)(F)C(F)(F)C(F)(F)C(F)(F)C(F)(F)C(F)(F)C(F)(F)C(F)(F)C(F)(F)F`: “inactive”. `CCCCCCCCC1CCC(=O)O1` (configuration not stated): the outcome was inactive. Still for that read-out and setting: with `CC1CCC(C(=O)O)CC1` (configuration not stated) the entry was “inactive”; with `Cc1ccc2ccc3ccc(C)cc3c2c1`, “inactive”; with `O=S(=O)(O)C(F)(F)C(F)(F)C(F)(F)C(F)(F)C(F)(F)C(F)(F)C(F)(F)C(F)(F)C(F)(F)C(F)(F)F`, “inactive”. Still for that read-out and setting: next, `Oc1cc2ccccc2cc1O`: “inactive”; `CCCCCCC(C)(C)C(=O)O`: “inactive”; `NC(C(F)(F)F)C(F)(F)F`: “inactive”. Still for that read-out and setting: next, `O=CC(F)(F)C(F)(F)C(F)(F)F`: “inactive”; `CC1=NN(c2ccccc2)C(=O)C1`: “inactive”. Regarding `CCc1cccc(CC)c1NC(=O)C(=O)O`, the call was inactive.

Consider `Cc1cc(C(C)(C)C)c(O)c(C(C)(C)C)c1`, for which the half-maximal activity concentration (AC50) was 33.4 µM (active) and 89.4 µM (active). As to `CC=O`, the compound was called inactive.

On to `O=P(O)(O)CCC(F)(F)C(F)(F)C(F)(F)C(F)(F)C(F)(F)C(F)(F)C(F)(F)C(F)(F)F`, for which the outcome was inactive. Turning to `CCCCCc1ccc(O)cc1`, the call was inactive. Still for that read-out and setting: with `FC(F)=C(F)C(F)(F)C(F)(F)C(F)(F)C(F)F` the entry was “inactive”. Still for that read-out and setting: with `COC(=O)C(F)(F)C(F)(F)C(F)(F)C(F)(F)C(F)(F)F` the entry was “inactive”. In the case of `CCCCCCCCCCCCCCCCCC[N+](C)(C)Cc1ccccc1`, the half-maximal activity concentration (AC50) was 3.19 µM (active). Regarding `c1cc[nH]c1`, the outcome was inactive. Same read-out and setting: with `CC1=CC(=O)c2ccccc2C1=O` the entry was “inactive”; with `CCCCCCCCC(C)=O`, “inactive”. Still for that read-out and setting: with `CCCCCCCC(OC)OC` the entry was “inactive”; with `CCO[Si](C)(C)OCC`, “inactive”. For `CCCCCCOC(=O)c1ccc(O)cc1`, the concentration at half-maximal activity (AC50) was 57 µM (active).

As for `CCCC=O`, the result was inactive. The same measure, in the same setting: with `O=C(NCc1ncc(C(F)(F)F)cc1Cl)c1c(Cl)cccc1Cl` the entry was “inactive”; with `O=C1c2ccc(O)c(O)c2C(=O)c2c(O)ccc(O)c21`, “inactive”.

Turning to `CC(C)(c1ccc(Oc2ccc(N)cc2)cc1)c1ccc(Oc2ccc(N)cc2)cc1`, the call was inactive. For the compound `O=C(O)CCC(F)(F)C(F)(F)C(F)(F)C(F)(F)C(F)(F)F`, the outcome was inactive. Same read-out and setting: next, `O=C(F)C(F)(F)C(F)(F)C(F)(F)C(=O)F`: “inactive”; `C[C@]12CC[C@@H]3c4ccc(O)cc4CC[C@H]3[C@@H]1CC[C@@H]2OC(=O)CCC1CCCC1`: “inactive”. Take `OCCN1CN(CCO)CN(CCO)C1`: the AC50 was 160 µM (active).

The AC50 is the concentration at which the activity in the assay is half-maximal.
